From PubChem BioAssay
In the library only some 3.5% were active in any assay of this set; here they are far more common.
MITF primary – inhibitors of human MITF; AlphaScreen MITF homodimerization, bead proximity signal; inhibition, % at 2.6 µM; 0.91% of 650,000 active; AID 1259374; in the data active means inhibition above about 50%;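 further: 0% = vehicle wells with protein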
GPR151 ag – activates the human receptor GPR151; AID 1508602; 1% of 650,000 active; PathHunter beta-arrestin GPR151 cells, luminescence; activation, % at 11.2 µM; in the data active means activation above about 4.9%;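 further: 0% = median of compound wells and 100% = cells with positive control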
TEAD-YAP inh – TEAD-YAP interaction inhibition. HEK-TIYL cells, TEAD-Gal4/YAP UAS-luciferase luminescence. inhibition, % at 9.12 µM. 1.4% of 640,000 active. AID 1259422; in the data active means inhibition above about 32%;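 further: 0% = median of test compound wells and 100% = reference inhibitor wells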
FBW7 act – human FBW7 E3 ligase activation, primary screen. Q969H0. AlphaScreen FBW7–phospho-cyclin E peptide binding, activator screen. normalized activity (activation), % at 26.1 µM. 0.13% of 650,000 active. AID 1259310; in the data active means normalized activity above about 1.9%;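 further: purified mutant Fbw7 with reduced substrate affinity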
Target sequence (Q969H0 whole entry, looked up): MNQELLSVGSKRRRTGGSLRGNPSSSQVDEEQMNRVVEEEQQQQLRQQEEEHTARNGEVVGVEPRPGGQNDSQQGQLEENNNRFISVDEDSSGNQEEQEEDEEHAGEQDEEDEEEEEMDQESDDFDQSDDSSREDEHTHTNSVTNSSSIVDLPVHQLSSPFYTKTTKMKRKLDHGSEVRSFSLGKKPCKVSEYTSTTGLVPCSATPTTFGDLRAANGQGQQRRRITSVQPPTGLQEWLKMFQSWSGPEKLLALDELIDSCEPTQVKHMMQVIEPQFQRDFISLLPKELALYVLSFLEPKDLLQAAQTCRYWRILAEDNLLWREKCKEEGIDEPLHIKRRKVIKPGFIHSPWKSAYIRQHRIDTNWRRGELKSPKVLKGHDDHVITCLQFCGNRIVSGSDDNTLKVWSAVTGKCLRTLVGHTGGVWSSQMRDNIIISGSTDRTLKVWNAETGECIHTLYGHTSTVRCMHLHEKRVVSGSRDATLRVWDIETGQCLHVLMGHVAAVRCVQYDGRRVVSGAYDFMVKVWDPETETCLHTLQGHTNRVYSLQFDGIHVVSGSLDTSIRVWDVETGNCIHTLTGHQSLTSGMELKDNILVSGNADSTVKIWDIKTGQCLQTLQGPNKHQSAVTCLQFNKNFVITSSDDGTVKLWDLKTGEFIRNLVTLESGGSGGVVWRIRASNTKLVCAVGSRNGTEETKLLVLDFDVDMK
MITF inh conf – human MITF inhibition, confirmation; AlphaScreen MITF homodimerization, biotin/His-MITF beads; 16% of 4,700 active; inhibition, % at 2.6 µM; AID 1259372; shares compounds with MITF primary;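 active means inhibition above a cutoff derived from the DMSO control wells, cut at about 28% in these data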;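 further: 0% = MITF dimer wells with DMSO only; inhibitors lower the bead chemiluminescence by keeping MITF from dimerizing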
AlphaScreen DR – counter-screen: compounds optically interfering with AlphaScreen. shares compounds with MITF primary. AlphaScreen optical interference counterscreen, cell-free. IC50, µM. 6% of 480 active. AID 1259373; call rule not given here
AS interf ctr – AlphaScreen optical interference, counter-screen; LysRS AlphaScreen counterscreen, signal interference, triplicate; 7.6% of 4,700 active; inhibition, % at 2.6 µM; shares compounds with MITF primary; AID 1259376;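 active means inhibition above a cutoff derived from the DMSO control wells, cut at about 30% in these data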
* marks the source's active call; other numbers are inactive results; x = no result given.

SMILES	MITF primary	GPR151 ag	TEAD-YAP inh	FBW7 act	MITF inh conf	AS interf ctr	others
CN1C(=O)/C(=C\c2ccc(C(=O)O)cc2)c2ccccc21	5	0	-1	0	x	x
O=C(CN1CCN(C/C=C/c2ccccc2)CC1)N1CCCc2ccccc21	85*	0	9	0	5	10
c1ccc(OCCNc2nc(-c3cccs3)nc3c2ncn3-c2ccccc2)cc1	19	-2	4	0	x	x
O=c1c2ccccc2nc(SCc2cccc([N+](=O)[O-])c2)n1Cc1ccccc1	-7	1	-3	0	x	x
CCCN1CCN(C(=O)C2CCCN(c3nc4ccc(OCC)cc4s3)C2)CC1 (stereo not given)	62*	0	-3	0	15	11
COc1ccc(NC(=O)CCCCCn2c(SCC(=O)Nc3ccccc3OC)nc3ccsc3c2=O)cc1	5	-1	5	0	x	x
Cc1cc2oc3c(c(=O)c2cc1C)C(c1cccnc1)N(CCCN(C)C)C3=O (stereo not given)	83*	-1	-4	0	-7	-4
CN(C(=O)c1ccc(NC(=O)c2ccc([N+](=O)[O-])cc2)cc1)c1ccccc1	-6	-2	1	0	x	x
COc1cccc(OC)c1C(=O)N1CCN(Cc2cccc(Br)c2)CC1	64*	-1	0	0	-3	-7
C[C@H]1NC(=O)[C@@H]2C[C@H](NC(=O)NC3CCCCC3)CN2C1=O	9	1	0	0	x	x
COc1ccc(CN2CCN(Cc3ccc(OC)c(Br)c3)CC2)cc1	62*	0	10	0	14	-3
COC(=O)c1cccc(NC(=O)CCOc2ccccc2)c1	51*	-1	-11	0	0	7
O=C(Nc1ccc(-c2cccc(F)c2)cc1)C1CCCN(C(=O)c2cscn2)C1 (stereo not given)	15	-2	-33	0	x	x
C1=CCC(CN2CCN(C3CCCCC3)CC2)CC1 (stereo not given)	51*	0	-1	0	12	16
Cc1[nH]n(-c2nc3ccccc3[nH]2)c(=O)c1C1OC(=O)c2ccccc21 (stereo not given)	91*	-1	13	0	71*	100*
Cn1c(=O)cc(OCC(=O)NCCCN2CCCC2=O)c2ccccc21	-3	2	-1	0	x	x
CCC(C)NC(=O)CN(c1ccccc1OC)S(C)(=O)=O (stereo not given)	-6	-1	2	0	x	x
OCCC1CN(Cc2cc3ccccc3[nH]2)CCN1CC1CCCCC1 (stereo not given)	5	0	-9	0	x	x
Cc1nc(NCCCn2ccnc2)c2c(-c3cccs3)csc2n1	64*	1	1	0	6	-2
Cc1ccc(CNC(=O)CN2CCN(C)CC2)cc1	84*	0	3	0	7	9
COc1cccc(N2CCN(Cc3ccco3)CC2)c1	23	-1	-6	0	x	x
O=C(NCCCN1CCOCC1)c1cc2cc(Br)ccc2oc1=O	60*	0	5	2	8	18
CCOc1ccc(/C=c2/sc3nc(-c4cccnc4)nn3c2=O)cc1OCC	4	-1	5	0	x	x
COc1ccc(C2CC(=O)C=C(Nc3ccc(Cl)cc3)C2)cc1 (stereo not given)	-4	-1	-8	0	x	x
COCCn1c(=NC(=O)c2cccc(OC)c2OC)sc2cc(OC)c(OC)cc21	-6	-2	-9	0	x	x
SMILES	MITF primary	GPR151 ag	TEAD-YAP inh	FBW7 act	MITF inh conf	AS interf ctr	others
CN(C)c1ccc(NC2CC(=O)N(c3ccc(O)cc3)C2=O)cc1 (stereo not given)	71*	2	12	0	30*	31*
CN(C)CCN(C)Cc1ccc(-c2ccccc2)cc1	52*	-1	5	0	-10	-7
O=C(C(c1ccccc1)c1ccccc1)N1CCN(Cc2ccncc2)CC1	62*	-1	4	0	-8	-10
COC(=O)c1ccc(CNc2ccncc2[N+](=O)[O-])cc1	-13	0	-2	0	x	x
Cc1ccc(NC2=CC(=O)CC(c3ccccc3)C2)cc1 (stereo not given)	15	-1	43*	0	x	x
CN(C)c1cc(NC(=O)CNC(C)(C)C)c(O)c2c1C[C@H]1C[C@H]3[C@@H](N(C)C)C(=O)C(C(N)=O)=C(O)[C@@]3(O)C(=O)C1=C2O	78*	1	-3	0	60*	-4	AlphaScreen DR=>6.5
COC(=O)C[C@H]1C2(C)CC34OC5(C)O[C@@]6([C@H](OC(C)=O)C(OC(C)=O)[C@]7(C)C(/C(=C(/O)C(C)C)C(=O)O[C@H]7c7ccoc7)[C@@]6(O5)[C@H](OC(C)=O)[C@@]3(O)C2OC(=O)C(C)C)[C@]14C (stereo not given in full)	10	0	2	0	x	x
O=C(CNC(=O)C12CC3CC(CC(C3)C1)C2)NNC(=O)c1ccc2c(c1)OCO2	11	2	2	0	x	x
Cc1cc(C)c(C#N)c(SCC(=O)Nc2ccccc2C(=O)O)n1	10	2	8	1	x	x
CCCc1nc2c(o1)-c1ccccc1C(=O)C2=O	-5	-3	21	-1	x	x
O=[N+]([O-])c1ccc(CN2CCN(c3ccc(Cl)cc3)CC2)o1	59*	4	7	1	16	12
Nc1nnnn1/N=C/c1ccc(-c2ccc(F)c(Cl)c2)o1	83*	-1	0	0	7	15
c1ccc(Oc2cccc(CN3CCN(Cc4ccco4)CC3)c2)cc1	69*	-1	-4	0	7	4
CC(C)CCNCC(=O)Nc1ccccc1N1CCCCC1	58*	1	-3	0	7	18
O=C(CNCCN1CCCCC1)Nc1ccccc1N1CCOCC1	86*	2	-5	0	5	12
Cc1cc(=O)[nH]c(N/N=C/c2c3ccccc3cc3ccccc23)n1	51*	-2	-1	0	24	-4
O=C1CCCC2=C1C(c1cccs1)N(C(=O)c1ccccc1)c1ccccc1N2 (stereo not given)	2	-1	4	0	x	x
O=C(NCc1ccccc1)c1nnc(-c2cccc(Cl)c2)o1	-3	0	-14	0	x	x
Cc1ccc(/C=C/C(=O)NCc2ccco2)o1	64*	-1	-10	0	66*	39*
Cc1ccc(C)c(C(=O)COC(=O)c2ccc(C#N)cc2)c1	-6	0	-5	0	x	x
C=CCc1ccc(OCCOCCN2CCN(CC)CC2)c(OC)c1	65*	-1	-11	0	14	15
O=C(CNC1CCCC1)Nc1ccccc1N1CCCCCC1	18	2	-3	0	x	x
Cc1ccccc1Cc1c(C)nc2nc(SCC(=O)Nc3cc(C(F)(F)F)ccc3Cl)nn2c1C	-3	1	19	0	x	x
COc1ccc(CNc2ccc3ncc(-c4ccc(O)c(OC)c4)n3n2)cc1	14	0	1	0	x	x
O=C(CCCCC1SCC2NC(=O)NC21)NC1(c2ccc(F)cc2)CCCC1 (stereo not given)	109*	1	-13	-1	88*	15	AlphaScreen DR=4.3*
